The panel holds about 83,000 compounds, 20% with a hit somewhere; the sample as a whole holds those more often.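 Treatment: one concentration, 48 hours, 96-well format. Scoring: percent growth, with anything below 10 considered active.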 The source made the active and inactive calls.
Assays:
Assay in all cases: NCI-60 one-dose screen, 48 h (100 = growth as untreated, 0 = no growth, -100 = all killed)
HCT-15 colon = conditions: 10 µM unless noted
HT29 colon = conditions: 10 µM unless noted
SNB-75 CNS = conditions: 10 µM unless noted
SNB-19 CNS = conditions: 10 µM unless noted
U251 CNS = conditions: 10 µM unless noted
PC-3 prostate = conditions: 10 µM unless noted
UACC-62 melanoma = conditions: 10 µM unless noted
LOX IMVI melanoma = conditions: 10 µM
SK-MEL-28 melanoma = conditions: 10 µM unless noted
SK-MEL-2 melanoma = conditions: 10 µM unless noted
EKVX NSCLC = conditions: 10 µM unless noted
SN12C renal = conditions: 10 µM unless noted
UO-31 renal = conditions: 10 µM unless noted
TK-10 renal = conditions: 10 µM unless noted
ACHN renal = conditions: 10 µM unless noted
CAKI-1 renal = conditions: 10 µM unless noted
A498 renal = conditions: 10 µM unless noted
CCRF-CEM leukemia = conditions: 10 µM unless noted
MOLT-4 leukemia = conditions: 10 µM unless noted

Measured: growth

COC(=O)/C=C/c1cccc2c1C(=O)NC(C)(c1cc3cc4ccccc4cc3oc1=O)N2 (centres undefined)
active: LOX IMVI melanoma 6.32%
inactive: HCT-15 colon 54.6% | HT29 colon 32.9% | SNB-75 CNS 61.8% | SNB-19 CNS 49.7% | U251 CNS 43.8% | PC-3 prostate 38.9% | UACC-62 melanoma 49.2% | SK-MEL-28 melanoma 58% | SK-MEL-2 melanoma 79.4% | EKVX NSCLC 67.5% | SN12C renal 35.1% | UO-31 renal 65.4% | TK-10 renal 99.7% | ACHN renal 40.1% | CAKI-1 renal 61.9% | A498 renal 90.6% | CCRF-CEM leukemia 53% | MOLT-4 leukemia 58.7%

COc1ccc(C(=O)/C=C/c2ccccc2Cl)cc1S(N)(=O)=O
inactive: HCT-15 colon 92.9% | HT29 colon 109% | SNB-75 CNS 107% | SNB-19 CNS 97.4% | U251 CNS 109% | PC-3 prostate 106% | UACC-62 melanoma 92.9% | LOX IMVI melanoma 105% | SK-MEL-28 melanoma 103% | SK-MEL-2 melanoma 108% | EKVX NSCLC 97.3% | SN12C renal 97.2% | UO-31 renal 84.9% | TK-10 renal 97.6% | ACHN renal 101% | CAKI-1 renal 102% | A498 renal 119% | CCRF-CEM leukemia 111%

COc1cccc(/C=C/C(=O)c2ccc(OC)c(S(N)(=O)=O)c2)c1
inactive: SNB-75 CNS 20.6% | SNB-19 CNS 27% | PC-3 prostate 48% | UACC-62 melanoma 52.6% | SK-MEL-28 melanoma 60.8% | SK-MEL-2 melanoma 96.5% | EKVX NSCLC 49.4% | SN12C renal 14.5% | TK-10 renal 21.2% | CAKI-1 renal 26.5% | A498 renal 115%
active: HCT-15 colon -7.46% | HT29 colon 4.06% | U251 CNS -31.2% | LOX IMVI melanoma -69.9% | UO-31 renal 2.53% | ACHN renal -40.4% | CCRF-CEM leukemia 2.26%

Cc1cc(C)n(-c2ccc3nnc(-c4ccccc4)n3n2)n1
active: UO-31 renal -77.9%
inactive: HCT-15 colon 86.4% | HT29 colon 115% | SNB-75 CNS 94.4% | SNB-19 CNS 98.3% | U251 CNS 102% | PC-3 prostate 104% | UACC-62 melanoma 99.9% | LOX IMVI melanoma 77.3% | SK-MEL-28 melanoma 122% | SK-MEL-2 melanoma 114% | EKVX NSCLC 88.5% | SN12C renal 94.2% | TK-10 renal 95% | ACHN renal 104% | CAKI-1 renal 74.7% | A498 renal 107% | CCRF-CEM leukemia 112%

CN1CCN(c2ccc(C(=O)/C=C/c3ccc(Br)cc3)cc2)CC1
active: HCT-15 colon 8.41% | HT29 colon 6.76% | U251 CNS -75.7% | UACC-62 melanoma -9.44% | LOX IMVI melanoma -13.4%
inactive: SNB-75 CNS 28.3% | SNB-19 CNS 31.4% | PC-3 prostate 34.4% | SK-MEL-28 melanoma 37.7% | SK-MEL-2 melanoma 85.4% | EKVX NSCLC 51.8% | SN12C renal 13.9% | UO-31 renal 18.8% | TK-10 renal 38.4% | ACHN renal 30.8% | CAKI-1 renal 30.8% | A498 renal 96% | CCRF-CEM leukemia 18.2%

O=C(COc1ccc2c(c1)CCCC(=O)N2)NCc1ccccc1
inactive: HCT-15 colon 42% | HT29 colon 103% | SNB-75 CNS 92.9% | SNB-19 CNS 89% | U251 CNS 90.6% | PC-3 prostate 94.9% | UACC-62 melanoma 86.5% | LOX IMVI melanoma 78.1% | SK-MEL-28 melanoma 90.4% | SK-MEL-2 melanoma 87.1% | EKVX NSCLC 95.2% | SN12C renal 108% | UO-31 renal 84.7% | TK-10 renal 110% | ACHN renal 103% | CAKI-1 renal 92.7% | A498 renal 94.6% | CCRF-CEM leukemia 78% | MOLT-4 leukemia 80.6%

COc1ccc(C(=O)Nc2n[nH]c(Nc3ccccc3)c2C#N)cc1
inactive: HCT-15 colon 102% | HT29 colon 112% | SNB-75 CNS 112% | SNB-19 CNS 99.5% | U251 CNS 111% | PC-3 prostate 111% | UACC-62 melanoma 99.6% | LOX IMVI melanoma 98.3% | SK-MEL-28 melanoma 103% | SK-MEL-2 melanoma 110% | EKVX NSCLC 90.1% | SN12C renal 110% | UO-31 renal 90.7% | TK-10 renal 99.9% | ACHN renal 99.3% | CAKI-1 renal 103% | A498 renal 108% | CCRF-CEM leukemia 114%

COc1ccc2[nH]cc(-c3nnc(N)nc3-c3cn(C)c4ncc(Br)cc34)c2c1
inactive: HCT-15 colon 68.5% | HT29 colon 82.6% | SNB-75 CNS 31.7% | SNB-19 CNS 69.6% | U251 CNS 75.1% | PC-3 prostate 72.9% | UACC-62 melanoma 68.5% | LOX IMVI melanoma 71.9% | SK-MEL-28 melanoma 54% | SK-MEL-2 melanoma 61.1% | EKVX NSCLC 88.7% | SN12C renal 60.2% | UO-31 renal 49.4% | TK-10 renal 46.3% | ACHN renal 50.8% | CAKI-1 renal 43.9% | A498 renal 45.5% | CCRF-CEM leukemia 66.8% | MOLT-4 leukemia 56.6%

C[C@H]1CN(C(=O)c2ccc3c(NNC(=O)c4ccncn4)nc4cc(F)c(F)cc4n23)CCN1
inactive: HCT-15 colon 28.4% | HT29 colon 36.6% | SNB-75 CNS 65.3% | SNB-19 CNS 30.1% | U251 CNS 15.5% | PC-3 prostate 38.7% | LOX IMVI melanoma 12.4% | SK-MEL-28 melanoma 31.1% | SK-MEL-2 melanoma 53.4% | EKVX NSCLC 15.7% | SN12C renal 24.1% | UO-31 renal 13.6% | TK-10 renal 36.8% | CAKI-1 renal 15.2% | A498 renal 50.3% | CCRF-CEM leukemia 10.9%
active: UACC-62 melanoma 6.69% | ACHN renal 8.98%

O=C(NN1C(=O)/C(=C/C=C/c2ccc([N+](=O)[O-])o2)SC1=S)c1ccc(Cl)cc1
active: HCT-15 colon -75.6% | HT29 colon -76.4% | SNB-75 CNS -93.4% | SNB-19 CNS -100% | U251 CNS -97.4% | PC-3 prostate -34.7% | UACC-62 melanoma -100% | LOX IMVI melanoma -97.3% | SK-MEL-28 melanoma -99.7% | SK-MEL-2 melanoma -90.8% | EKVX NSCLC -97.4% | SN12C renal -98.6% | UO-31 renal -100% | TK-10 renal -99% | ACHN renal -100% | CAKI-1 renal -100% | A498 renal -93.7% | CCRF-CEM leukemia -14.7% | MOLT-4 leukemia 2.15%

COc1ccc(C(=O)/C=C/c2cccc3ccccc23)cc1S(N)(=O)=O
inactive: SNB-75 CNS 51.2% | SNB-19 CNS 10.5% | PC-3 prostate 12.8% | SK-MEL-2 melanoma 45.8% | TK-10 renal 22.6% | CAKI-1 renal 13.9% | A498 renal 107%
active: HCT-15 colon -65.3% | HT29 colon -39.5% | U251 CNS -93.9% | UACC-62 melanoma -58% | LOX IMVI melanoma -84.2% | SK-MEL-28 melanoma -50.8% | EKVX NSCLC -6.08% | SN12C renal 6.92% | UO-31 renal -68.9% | CCRF-CEM leukemia 4.74%

C=CC(=O)Nc1ccc(C)c(Oc2ccc(Cl)cc2)c1
active: SNB-75 CNS -8.04%
inactive: HCT-15 colon 49.7% | HT29 colon 60.2% | SNB-19 CNS 38% | U251 CNS 36.5% | PC-3 prostate 56% | UACC-62 melanoma 41.6% | LOX IMVI melanoma 27.8% | SK-MEL-28 melanoma 72% | SK-MEL-2 melanoma 41.8% | EKVX NSCLC 62.6% | SN12C renal 45.3% | UO-31 renal 24.4% | ACHN renal 65.4% | CAKI-1 renal 61.7% | A498 renal 58.5% | CCRF-CEM leukemia 57.9% | MOLT-4 leukemia 45.3%

COc1ccc(NC(=O)Cn2c(/C=C/c3cccc([N+](=O)[O-])c3)nc3ccccc3c2=O)cc1
inactive: HCT-15 colon 78.2% | HT29 colon 88% | SNB-19 CNS 72.9% | U251 CNS 36.1% | PC-3 prostate 94% | UACC-62 melanoma 51.5% | LOX IMVI melanoma 50.8% | SK-MEL-28 melanoma 93.7% | SK-MEL-2 melanoma 106% | EKVX NSCLC 87.8% | SN12C renal 76.1% | UO-31 renal 22.9% | ACHN renal 20.3% | CAKI-1 renal 49.9% | A498 renal 92.8% | CCRF-CEM leukemia 92.3%
active: SNB-75 CNS 1.99%

Cc1ccc(-c2nnc3ccc(N/N=C/c4ccccc4)nn23)cc1
inactive: HCT-15 colon 69.2% | HT29 colon 118% | SNB-19 CNS 86.6% | U251 CNS 75.1% | PC-3 prostate 89.3% | UACC-62 melanoma 98.4% | LOX IMVI melanoma 47.5% | SK-MEL-28 melanoma 95.7% | SK-MEL-2 melanoma 102% | EKVX NSCLC 76.9% | SN12C renal 101% | UO-31 renal 84.5% | TK-10 renal 104% | ACHN renal 95.4% | CAKI-1 renal 83.3% | A498 renal 105% | CCRF-CEM leukemia 88.8%
active: SNB-75 CNS -17%

COc1ccc(NC(=O)[C@@H](N)Cc2ccccc2)cc1C(=O)Nc1cccc(C2CC(=O)c3c(cc(OC)c(OC)c3OC)O2)c1 (some centres undefined)
inactive: HCT-15 colon 37.7% | HT29 colon 73.4% | SNB-75 CNS 108% | SNB-19 CNS 79% | U251 CNS 60.2% | PC-3 prostate 38.8% | UACC-62 melanoma 49.7% | LOX IMVI melanoma 25.1% | SK-MEL-28 melanoma 73.2% | SK-MEL-2 melanoma 77.9% | EKVX NSCLC 72.9% | SN12C renal 56.4% | UO-31 renal 33.8% | TK-10 renal 94.8% | ACHN renal 54.2% | CAKI-1 renal 54.1% | A498 renal 96.3% | CCRF-CEM leukemia 15% | MOLT-4 leukemia 19.5%

COc1ccc(C(=O)/C=C/c2cc3c(cc2Br)OCO3)cc1S(N)(=O)=O
active: HCT-15 colon -40.4% | HT29 colon 0.446% | SNB-75 CNS 2.3% | SNB-19 CNS 6.32% | U251 CNS -95.1% | PC-3 prostate 2.21% | LOX IMVI melanoma -85.5% | EKVX NSCLC 4.57% | SN12C renal -12.5% | UO-31 renal -44.5% | ACHN renal -23% | CAKI-1 renal -20.2% | CCRF-CEM leukemia 5.43%
inactive: UACC-62 melanoma 39.2% | SK-MEL-28 melanoma 27.6% | SK-MEL-2 melanoma 89.2% | TK-10 renal 16.8% | A498 renal 88.7%

O=C(c1ccccc1)c1ccc2nc(-c3cccc(Cl)c3)[nH]c2c1
inactive: HCT-15 colon 108% | HT29 colon 110% | SNB-75 CNS 99.2% | SNB-19 CNS 103% | U251 CNS 96.5% | PC-3 prostate 99.6% | UACC-62 melanoma 98% | LOX IMVI melanoma 95.4% | SK-MEL-28 melanoma 104% | SK-MEL-2 melanoma 106% | EKVX NSCLC 105% | SN12C renal 99.5% | UO-31 renal 95.4% | TK-10 renal 95.9% | ACHN renal 100% | A498 renal 114% | CCRF-CEM leukemia 113% | MOLT-4 leukemia 103%
